Test results from PubChem BioAssay (Tox21).
A number with no mark means an inactive call. Records with an inconclusive call do not appear. Entries that show only a call come without a potency. Calls of active or inactive are those of the source. Unless noted, calls follow the shape of the dose curve; as a rule, active = well fitted curve in the direction sought with a large enough effect in the repeat runs; inconclusive = weak or mixed curves; inactive = flat fitted curve, though single readings scatter.

Key:
[1] = qHTS assay to test for compound auto fluorescence at 535 nm (green) in HEK293 cells (AID 720680)
[2] = qHTS assay to test for compound auto fluorescence at 460 nm (blue) in HEK293 cell free culture (AID 720681)
Method in brief: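 Blue fluorescence (Ex 405/Em 460 nm, triamterene-equivalent) was read immediately after pin transfer of compound or DMSO into medium (DMEM, 10% FBS) without cells.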

[3] = qHTS assay to test for compound auto fluorescence at 535 nm (green) in HEK293 cell free culture (AID 720682)
Method in brief: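 Green-label autofluorescence (485 nm excitation, 535 nm emission) measured on compound added to cell-free culture medium (DMEM, 10% FBS). Output is expressed relative to fluorescein.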

[4] = qHTS assay to test for compound auto fluorescence at 590 nm (red) in HEK293 cell free culture (AID 720683)
Method in brief: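 Red-channel autofluorescence of compounds in culture medium (DMEM, 10% FBS), no cells, measured at 540/590 nm. Rose Bengal sodium is the reference fluorophore for equivalence.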

[5] = qHTS assay to test for compound auto fluorescence at 590 nm (red) in HepG2 cell free culture (AID 720684)
Method in brief: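 Steps: dispense MEM/10% FBS medium, no cells; pin compound or DMSO vehicle; read red channel, Ex/Em 540/590 nm. Output given as Rose Bengal sodium equivalents.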

[6] = qHTS assay to test for compound auto fluorescence at 460 nm (blue) in HepG2 cell free culture (AID 720685)
Method in brief: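 Compound (23 nL) or DMSO pinned into cell-free MEM with 10% FBS; blue fluorescence read at 405/460 nm excitation/emission, expressed as auto-fluorescence equivalency to triamterene.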

[7] = qHTS assay to test for compound auto fluorescence at 535 nm (green) in HepG2 cell free culture (AID 720686)
[8] = qHTS assay to test for compound auto fluorescence at 460 nm (blue) in HepG2 cells (AID 720687)
Method in brief: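 Blue-channel autofluorescence (Ex/Em 405/460 nm, triamterene-equivalent) was measured after 1 hr compound exposure at 37 C, 5% CO2. Cells were HepG2, plated overnight at 37 C in MEM plus 10% FBS.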

[9] = target: Glucocorticoid receptor (Homo sapiens) (UniProt P04150); assay: qHTS assay to identify small molecule agonists of the glucocorticoid receptor (GR) signaling pathway (AID 720691; active = well fitted activation curve with a large enough effect in the signal ratio in the repeat runs, not every such curve was filed as active; the % refers to the signal ratio)
Method in brief: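 Agonist mode in a HeLa line carrying a GRE-controlled beta-lactamase reporter. Compounds act for 18 h at 37 C before a 2 h room-temperature FRET substrate step and fluorescence reading.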

[10] = target: Glucocorticoid receptor (Homo sapiens) (UniProt P04150); assay: qHTS assay to identify small molecule antagonists of the glucocorticoid receptor (GR) signaling pathway (AID 720692; active = well fitted inhibition curve with a large enough effect in the signal ratio in the repeat runs, not every such curve was filed as active; the % refers to the signal ratio; also: potency is read from the fitted curve at half-maximal effect)
Method in brief: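 Cells plated, rested 4 h at 37 C/5% CO2; compounds in DMSO pin-transferred; dexamethasone added to 5 nM final; 18 h at 37 C; B/G FRET substrate added, 2 h room temperature; fluorescence measured.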

Glucocorticoid receptor (Homo sapiens), sequence (P04150 whole entry, looked up): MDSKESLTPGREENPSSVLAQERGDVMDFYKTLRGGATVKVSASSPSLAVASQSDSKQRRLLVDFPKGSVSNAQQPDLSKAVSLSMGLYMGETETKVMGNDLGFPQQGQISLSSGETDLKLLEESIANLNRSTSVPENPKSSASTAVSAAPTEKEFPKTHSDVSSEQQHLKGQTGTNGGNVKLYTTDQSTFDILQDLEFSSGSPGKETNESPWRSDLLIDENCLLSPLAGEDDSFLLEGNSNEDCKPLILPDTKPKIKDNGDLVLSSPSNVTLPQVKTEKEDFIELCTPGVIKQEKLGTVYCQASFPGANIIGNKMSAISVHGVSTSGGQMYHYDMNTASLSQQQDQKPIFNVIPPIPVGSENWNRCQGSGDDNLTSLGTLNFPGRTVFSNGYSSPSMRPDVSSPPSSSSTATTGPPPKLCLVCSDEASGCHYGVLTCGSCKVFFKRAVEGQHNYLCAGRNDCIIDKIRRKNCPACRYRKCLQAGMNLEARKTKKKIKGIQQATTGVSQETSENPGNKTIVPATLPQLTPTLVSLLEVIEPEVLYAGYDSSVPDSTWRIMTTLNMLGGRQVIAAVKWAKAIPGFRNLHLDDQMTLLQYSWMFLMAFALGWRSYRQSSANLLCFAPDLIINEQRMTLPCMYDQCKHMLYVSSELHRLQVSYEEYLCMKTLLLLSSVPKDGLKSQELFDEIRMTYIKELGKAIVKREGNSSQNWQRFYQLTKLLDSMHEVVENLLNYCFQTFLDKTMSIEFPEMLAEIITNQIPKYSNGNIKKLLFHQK

With CC(=O)Nc1cc([As](=O)(O)O)ccc1O the outcome [1] was “inactive”, the outcome [2] was “inactive” and the outcome [3] was “inactive”. The outcome [4] was “inactive”, the outcome [5] was “inactive” and the outcome [6] was “inactive”. The outcome [7] was “inactive”, the outcome [8] was “inactive” and the outcome [9] was “inactive”. The Potency [10] was “inactive”.

In the case of O=C(O)C(Br)CBr (centres undefined), the outcome [1] is reported as “inactive”, the outcome [2] is reported as “inactive” and the outcome [3] is reported as “inactive”. For the same compound, the outcome [4] was “inactive”, the outcome [5] was “inactive” and the outcome [6] was “inactive”. The outcome [7] was “inactive”, the outcome [8] was “inactive” and the outcome [9] was “inactive”. For the same compound, the Potency [10] was “inactive”.

With Cc1nnc2n1-c1sc(CCC(=O)N3CCOCC3)cc1C(c1ccccc1Cl)=NC2 the outcome [1] was “inactive”, the outcome [2] was “inactive” and the outcome [3] was “inactive”. The outcome [4] was “inactive”, the outcome [5] was “inactive” and the outcome [6] was “inactive”. For the same compound, the outcome [7] was “inactive”, the outcome [8] was “inactive” and the outcome [9] was “inactive”. For the same compound, the Potency [10] was “inactive”.

With ClC(Cl)(Cl)C(Cl)(Cl)Cl the outcome [1] was “inactive”, the outcome [2] was “inactive” and the outcome [3] was “inactive”. For the same compound, the outcome [4] was “inactive”, the outcome [5] was “inactive” and the outcome [6] was “inactive”. For the same compound, the outcome [7] was “inactive”, the outcome [8] was “inactive” and the outcome [9] was “inactive”. The Potency [10] was “inactive”.

With O=S(=O)(O)C(F)(F)C(F)(F)C(F)(F)C(F)(F)C(F)(F)C(F)(F)F the outcome [1] was “inactive”, the outcome [2] was “inactive” and the outcome [3] was “inactive”. For the same compound, the outcome [4] was “inactive”, the outcome [5] was “inactive” and the outcome [6] was “inactive”. For the same compound, the outcome [7] was “inactive”, the outcome [8] was “inactive” and the outcome [9] was “inactive”. The Potency [10] was “inactive”.

With CNNC the outcome [1] was “inactive”, the outcome [2] was “inactive” and the outcome [3] was “inactive”. For the same compound, the outcome [4] was “inactive”, the outcome [5] was “inactive” and the outcome [6] was “inactive”. The outcome [7] was “inactive”, the outcome [8] was “inactive” and the outcome [9] was “inactive”. The Potency [10] was “inactive”.

With CN1C(=S)CN=C(c2ccccc2)c2cc(Cl)ccc21 the outcome [1] was “inactive”, the outcome [2] was “inactive” and the outcome [3] was “inactive”. For the same compound, the outcome [4] was “inactive”, the outcome [5] was “inactive” and the outcome [6] was “inactive”. For the same compound, the outcome [7] was “inactive”, the outcome [8] was “inactive” and the outcome [9] was “inactive”. For the same compound, the Potency [10] was 12 µM (active).

In the case of C=C(C)CN(CC)c1c([N+](=O)[O-])cc(C(F)(F)F)cc1[N+](=O)[O-], the outcome [1] is reported as “inactive”, the outcome [2] is reported as “inactive” and the outcome [3] is reported as “inactive”. The outcome [4] was “inactive”, the outcome [5] was “inactive” and the outcome [6] was “inactive”. For the same compound, the outcome [7] was “inactive”, the outcome [8] was “inactive” and the outcome [9] was “inactive”. The Potency [10] was “inactive”.

With COC(=O)C(c1ccccc1)C1CCCCN1 (centres undefined) the outcome [1] was “inactive”, the outcome [2] was “inactive” and the outcome [3] was “inactive”. The outcome [4] was “inactive”, the outcome [5] was “inactive” and the outcome [6] was “inactive”. The outcome [7] was “inactive”, the outcome [8] was “inactive” and the outcome [9] was “inactive”. For the same compound, the Potency [10] was “inactive”.

In the case of Cc1ncc2n1-c1ccc(Cl)cc1C(c1ccccc1F)=NC2, the outcome [1] is reported as “inactive”, the outcome [2] is reported as “inactive” and the outcome [3] is reported as “inactive”. For the same compound, the outcome [4] was “inactive”, the outcome [5] was “inactive” and the outcome [6] was “inactive”. For the same compound, the outcome [7] was “inactive”, the outcome [8] was “inactive” and the outcome [9] was “inactive”. The Potency [10] was 16.9 µM (active).

In the case of O=C(N[C@H]1CN2CCC1CC2)c1cc2ccoc2cn1, the outcome [1] is reported as “inactive”, the outcome [2] is reported as “inactive” and the outcome [3] is reported as “inactive”. The outcome [4] was “inactive”, the outcome [5] was “inactive” and the outcome [6] was “inactive”. For the same compound, the outcome [7] was “inactive”, the outcome [8] was “inactive” and the outcome [9] was “inactive”. The Potency [10] was “inactive”.

For CC1(C)COP(Oc2ccccc2)OC1, the outcome [1] was “inactive”, the outcome [2] was “inactive” and the outcome [3] was “inactive”. For the same compound, the outcome [4] was “inactive”, the outcome [5] was “inactive” and the outcome [6] was “inactive”. For the same compound, the outcome [7] was “inactive”, the outcome [8] was “inactive” and the outcome [9] was “inactive”. The Potency [10] was “inactive”.

With Cc1cc(C)nc(Nc2ccccc2)n1 the outcome [1] was “inactive”, the outcome [2] was “inactive” and the outcome [3] was “inactive”. The outcome [4] was “inactive”, the outcome [5] was “inactive” and the outcome [6] was “inactive”. For the same compound, the outcome [7] was “inactive”, the outcome [8] was “inactive” and the outcome [9] was “inactive”. The Potency [10] was “inactive”.

With O=C(Nc1ccccc1)c1ccccc1I the outcome [1] was “inactive”, the outcome [2] was “inactive” and the outcome [3] was “inactive”. The outcome [4] was “inactive”, the outcome [5] was “inactive” and the outcome [6] was “inactive”. For the same compound, the outcome [7] was “inactive”, the outcome [8] was “inactive” and the outcome [9] was “inactive”. For the same compound, the Potency [10] was “inactive”.

With NC1=NC(=O)C(c2ccccc2)O1 (centres undefined) the outcome [1] was “inactive”, the outcome [2] was “inactive” and the outcome [3] was “inactive”. The outcome [4] was “inactive”, the outcome [5] was “inactive” and the outcome [6] was “inactive”. For the same compound, the outcome [7] was “inactive”, the outcome [8] was “inactive” and the outcome [9] was “inactive”. For the same compound, the Potency [10] was “inactive”.

For Cc1ncsc1CCCl, the outcome [1] was “inactive”, the outcome [2] was “inactive” and the outcome [3] was “inactive”. For the same compound, the outcome [4] was “inactive”, the outcome [5] was “inactive” and the outcome [6] was “inactive”. The outcome [7] was “inactive”, the outcome [8] was “inactive” and the outcome [9] was “inactive”. The Potency [10] was “inactive”.

In the case of CN(N=O)C(N)=O, the outcome [1] is reported as “inactive”, the outcome [2] is reported as “inactive” and the outcome [3] is reported as “inactive”. For the same compound, the outcome [4] was “inactive”, the outcome [5] was “inactive” and the outcome [6] was “inactive”. For the same compound, the outcome [7] was “inactive”, the outcome [8] was “inactive” and the outcome [9] was “inactive”. The Potency [10] was “inactive”.

For C[C@]12CC[C@H]3[C@@H](CC=C4C[C@@H](O)CC[C@@]43C)[C@@H]1CC[C@@H]2O, the outcome [1] was “inactive”, the outcome [2] was “inactive” and the outcome [3] was “inactive”. For the same compound, the outcome [4] was “inactive”, the outcome [5] was “inactive” and the outcome [6] was “inactive”. For the same compound, the outcome [7] was “inactive”, the outcome [8] was “inactive” and the outcome [9] was “inactive”. The Potency [10] was 6.01 µM (active).

In the case of COCC(=O)N(c1c(C)cccc1C)N1CCOC1=O, the outcome [1] is reported as “inactive”, the outcome [2] is reported as “inactive” and the outcome [3] is reported as “inactive”. For the same compound, the outcome [4] was “inactive”, the outcome [5] was “inactive” and the outcome [6] was “inactive”. The outcome [8] was “inactive”.

For CCOC(=O)/C=C(C)/C=C/C[C@@H](C)CCCC(C)C, the outcome [1] was “inactive”, the outcome [2] was “inactive” and the outcome [3] was “inactive”. The outcome [4] was “inactive”, the outcome [5] was “inactive” and the outcome [6] was “inactive”. For the same compound, the outcome [7] was “inactive”, the outcome [8] was “inactive” and the outcome [9] was “inactive”. The Potency [10] was “inactive”.

In the case of CN1C[C@@H](NS(=O)(=O)N(C)C)C[C@@H]2c3cccc4c3c(cn4C)C[C@H]21, the outcome [1] is reported as “inactive”, the outcome [2] is reported as “inactive” and the outcome [3] is reported as “inactive”. The outcome [4] was “inactive”, the outcome [5] was “inactive” and the outcome [6] was “inactive”. For the same compound, the outcome [7] was “inactive”, the outcome [8] was “inactive” and the outcome [9] was “inactive”. The Potency [10] was “inactive”.

For CNCC(=O)c1ccc(O)c(O)c1, the outcome [1] was “inactive”, the outcome [2] was “inactive” and the outcome [3] was “inactive”. For the same compound, the outcome [4] was “inactive”, the outcome [5] was “inactive” and the outcome [6] was “inactive”. For the same compound, the outcome [7] was “inactive”, the outcome [8] was “inactive” and the outcome [9] was “inactive”. For the same compound, the Potency [10] was “inactive”.

For O=[N+]([O-])c1ccc2c3c(cccc13)CC2, the outcome [1] was “inactive”, the outcome [2] was “inactive” and the outcome [3] was “inactive”. For the same compound, the outcome [4] was “inactive”, the outcome [5] was “inactive” and the outcome [6] was “inactive”. The outcome [8] was “inactive”.
